Inconclusive results are not listed. Calls of active or inactive are those of the source.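 Rule for the calls, unless noted: active = growth inhibition above 25% in both replicates, a cutoff set 3 SD above the mean; inconclusive = above 25% in only one replicate; inactive = the rest.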
Key:
[1] = reducers of endogenous Her2 protein level, primary screen, SKBR3 breast tumor cells, AlphaScreen, ATP viability (AID 461;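 active = Her2 level under about 52% in both replicate screens, with viability over 70% of control, limit read from the data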;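 for Her2 level: lower value means less Her2 protein in the cells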;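 for viability: percent of carrier control wells set as 100% viability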); details: 18-24 h, measured here: SKBR3 viability, ATP luminescence, at 10 µM
[2] = molecular target: Receptor tyrosine-protein kinase erbB-2 (Homo sapiens) (UniProt P04626); assay: as above; details: 18-24 h, at 10 µM, stronger effect = lower value
Sequence of Receptor tyrosine-protein kinase erbB-2 (Homo sapiens) (P04626 whole entry, looked up): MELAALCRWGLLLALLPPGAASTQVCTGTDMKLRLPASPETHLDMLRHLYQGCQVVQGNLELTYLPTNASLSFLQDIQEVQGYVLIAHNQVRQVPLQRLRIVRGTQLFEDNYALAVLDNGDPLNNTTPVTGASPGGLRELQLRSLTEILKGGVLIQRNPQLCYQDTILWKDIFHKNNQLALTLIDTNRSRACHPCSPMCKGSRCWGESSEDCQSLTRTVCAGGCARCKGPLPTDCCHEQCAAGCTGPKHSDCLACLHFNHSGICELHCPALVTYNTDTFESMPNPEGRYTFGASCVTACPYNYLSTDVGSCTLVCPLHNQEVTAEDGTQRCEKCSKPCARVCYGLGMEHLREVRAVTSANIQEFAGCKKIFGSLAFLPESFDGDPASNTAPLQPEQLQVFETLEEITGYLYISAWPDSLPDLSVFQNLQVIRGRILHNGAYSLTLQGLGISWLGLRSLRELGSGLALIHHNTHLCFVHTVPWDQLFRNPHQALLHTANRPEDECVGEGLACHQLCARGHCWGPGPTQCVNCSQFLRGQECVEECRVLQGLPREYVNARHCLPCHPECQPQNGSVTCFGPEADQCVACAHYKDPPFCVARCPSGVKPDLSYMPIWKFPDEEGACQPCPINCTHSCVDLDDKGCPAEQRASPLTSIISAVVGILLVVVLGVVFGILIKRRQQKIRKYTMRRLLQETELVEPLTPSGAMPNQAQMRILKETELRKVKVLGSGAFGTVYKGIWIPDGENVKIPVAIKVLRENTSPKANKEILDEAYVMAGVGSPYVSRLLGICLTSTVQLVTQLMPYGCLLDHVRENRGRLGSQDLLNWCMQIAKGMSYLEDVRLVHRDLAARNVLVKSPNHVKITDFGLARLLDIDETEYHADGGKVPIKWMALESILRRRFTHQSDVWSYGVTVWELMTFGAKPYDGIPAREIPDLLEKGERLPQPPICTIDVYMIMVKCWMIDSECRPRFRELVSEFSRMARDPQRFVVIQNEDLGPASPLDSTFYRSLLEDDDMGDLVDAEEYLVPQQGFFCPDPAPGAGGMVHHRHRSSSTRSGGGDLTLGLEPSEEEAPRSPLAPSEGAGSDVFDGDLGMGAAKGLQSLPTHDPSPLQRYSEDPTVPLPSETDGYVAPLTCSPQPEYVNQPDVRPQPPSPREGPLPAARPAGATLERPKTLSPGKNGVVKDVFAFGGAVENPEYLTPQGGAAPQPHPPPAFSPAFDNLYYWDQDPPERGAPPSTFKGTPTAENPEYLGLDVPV

[3] = SK-BR-3 cell growth inhibitors, pilot screen, 24 h, human (AID 572;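 active = viability at or below 10% of carrier control in both of two separate runs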;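 note: compound exposure lasted between 18 and 24 h rather than exactly 24 h; 100% = carrier-treated control wells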); details: SK-BR-3 viability, CellTiter-Glo luminescence, at 10 µM, stronger effect = lower value
[4] = HUVEC growth inhibition – cell-based, human, primary screen (AID 575;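 active = viability at or below 30% in both replicate assays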;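 note: 100% = median of untreated cell wells with 0.1% DMSO on each plate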); details: HUVEC proliferation, CellTiter-Glo luminescence, 72 h; at 10 µM; stronger effect = lower value
[5] = growth inhibitors of H69AR lung tumor, primary screen, human, duplicate replicates (AID 580;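 active = viability at or under a set limit in both replicates, limit being median viability minus 3 SD, cut at about 48% in these data, passing the limit was not always enough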;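 note: 100% = mean luminescence of untreated wells and 0% = no signal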); details: H69AR lung tumor cells viability, ATP luminescence, 72 h; at 10 µM; stronger effect = lower value
[6] = reversal of MRP1-mediated doxorubicin resistance, pilot screen, H69AR cells, doxorubicin co-treatment (AID 601;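 active = viability loss from added drug above about 55%, and viability with drug at most 40%, in both replicates, limit read from the data, passing the limit was not always enough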); details: CellTiter-Glo, 72 h, at 10 µM; for differential viability (reversal): stronger effect = higher value
[7] = 384-well plate pilot, post-Golgi transport modulator project, inhibition of yeast transport mutant growth (AID 636; in the data active = inhibition above about 31%); details: absorbance 615 nm, about 18 h, stronger effect = higher value
[8] = growth suppression of yeast trafficking mutant, preliminary HTS, modulators of trafficking downstream of Golgi apparatus project, 1536-format plate, OD 615 nm (AID 637; in the data active = inhibition above about 30%); details: yeast transport mutant growth, absorbance 615 nm, 18 h; stronger effect = higher value
[9] = OD615 S. cerevisiae growth inhibition, permissive medium, pilot counter-assay, permissive growth control for S. cerevisiae lifespan shortening project (AID 705); details: OD615, 24 h, at 10 µM, stronger effect = higher value
[10] = Restrictive medium S. cerevisiae growth inhibition, OD615, pilot screen of yeast lifespan reduction project, restrictive growth control (AID 706;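 active = growth inhibition above a set limit, 3 SD over mean compound inhibition, in both replicates, cut at about 43% in these data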;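 note: modified DeaD lifespan yeast strain shifted to restrictive glucose medium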); details: OD615, 48 h, at 10 µM, stronger effect = higher value
[11] = viability gain of MRP-1-high H69AR cells under doxorubicin, pilot screen, MRP-1 activator project, CellTiter-Glo, duplicate (AID 807;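 active = viability increase at or above a cutoff of the median across tested compounds plus 3 SD, cut at about 8.5% in these data, passing the limit was not always enough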;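 note: compound pretreatment 18-22 h then 72 h combined with doxorubicin; 0% = doxorubicin alone and 100% = vehicle without doxorubicin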); details: H69AR viability with doxorubicin, CellTiter-Glo luminescence; at 10 µM; stronger effect = higher value
[12] = growth suppression of beta-catenin knockout HCT116, pilot screen, human colon tumor cells (AID 823;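 active = cell viability at or below a set limit in both duplicate runs, the limit being the all-compound median minus 4 SD, cut at about 23% in these data, passing the limit was not always enough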;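 note: 0% = wells killed by 20 µM Hyamine and 100% = untreated DMSO cell wells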); details: CellTiter-Glo, 60 h, at 10 µM, stronger effect = lower value
[13] = growth suppression of PTEN-deleted HCT116, pilot screen, cell-based, HCT116 clonal line, CellTiter-Glo (AID 824;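 active = viability at or below 27.92% in each of two runs, the all-compound median minus 4 SD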;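 note: 0% = 20 µM Hyamine control and 100% = vehicle cell control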); details: 60 h, at 10 µM, stronger effect = lower value
[14] = inhibitors of the yeast RAM network, pilot screen, dse1pr::URA3 reporter, 5-FOA selection (AID 869;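 active = inhibition over a set limit, the all-compound mean plus 3 SD, in both replicate runs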;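 note: 0% = DMSO wells with no growth and 100% = 10 µM 1-NA-PP1 with full growth; RAM network block rescues cells from 5-FOA so hits raise OD615 growth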); details: S. cerevisiae dse1pr::URA3 5-FOA growth, OD615, 2 d; at 10 µM; stronger effect = higher value; strain carries analog-sensitive mutant Cbk1 kinase
[15] = RAM signaling pathway blockade in yeast – S. cerevisiae, Pdr1DBD-CYC8 efflux-inhibited sensitized strain, primary screen (AID 1298;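 active = RAM network inhibition above 8.4% in each of two replicates, 3 SD over the compound average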;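 note: 0% = DMSO untreated cells without growth and 100% = 10 µM 1-NA-PP1 full growth; higher means more yeast growth rescued from 5-FOA killing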); details: S. cerevisiae cbk1-as DSE1-URA3 strain, 5-FOA growth OD615, 2 d; at 50 µM; stronger effect = higher value
[16] = H69AR cells + 2 uM doxorubicin, measured here: viability with 2 uM doxorubicin, stronger effect = lower value
[17] = H69AR cells, compound alone cytotoxicity

| SMILES | viability [1] [%] | Her2 level [2] | viability [3] | viability [4] | viability [5] | differential viability (reversal) ([6]; H69AR cells + 2 uM doxorubicin) | viability [6, 16] [%] | viability [6, 17] [%] | inhibition [7] | inhibition [8] | growth inhibition [9] | growth inhibition [10] | viability increase [11] | viability [12] | viability [13] | inhibition [14] | RAM network inhibition [15] |
| --- | --- | --- | --- | --- | --- | --- | --- | --- | --- | --- | --- | --- | --- | --- | --- | --- | --- |
| Cn1cc(Cl)c(C(=O)NC2CCCC2)n1 | 83.5 | 118% (inactive) | 83.5% (inactive) | 108% (inactive) | 105% (inactive) | 14.1% (inactive) | 91.3 | 105 | -5.07% (inactive) | 5.5% (inactive) | -12.3% (inactive) | -8.69% (inactive) | -0.89% (inactive) | 104% (inactive) | 103% (inactive) | 1.5% (inactive) | 2.86% (inactive) |
| c1ccc2c(c1)nc(NCCN1CCOCC1)c1nncn12 | 92 | 102% (inactive) | 92% (inactive) | 109% (inactive) | 94.7% (inactive) | 8.78% (inactive) | 85.9 | 94.7 | -1.67% (inactive) | 2.5% (inactive) | -10.4% (inactive) | -3.62% (inactive) | 1.59% (inactive) | 103% (inactive) | 103% (inactive) | -0.055% (inactive) | -0.1% (inactive) |
| N#CCCN1CCN(S(=O)(=O)c2ccc(S(=O)(=O)NC3CCCC3)cc2)CC1 | 88.5 | 124% (inactive) | 88.5% (inactive) | 99.3% (inactive) | 107% (inactive) | 33.5% (inactive) | 73.1 | 107 | -3.46% (inactive) | -8% (inactive) | -9.39% (inactive) | -4.06% (inactive) | -0.87% (inactive) | 101% (inactive) | 100% (inactive) | 2.69% (inactive) | 3.21% (inactive) |
| COc1cc(C(=O)Nc2cccc(-c3nncn3C)c2)cc(OC)c1OC | 102 | 110% (inactive) | 102% (inactive) | 101% (inactive) | 89% (inactive) | 7.79% (inactive) | 81.2 | 89 | -2.31% (inactive) | -5.5% (inactive) | 2.38% (inactive) | 4.63% (inactive) | -1.76% (inactive) | 91.4% (inactive) | 104% (inactive) | 0.045% (inactive) | 1.54% (inactive) |
| CC1(C)CC(=O)c2cnc(NC(=O)CCc3ccccc3)nc2C1 | 93 | 82% (inactive) | 93% (inactive) | 112% (inactive) | 90.2% (inactive) | 0.98% (inactive) | 89.2 | 90.2 | -0.65% (inactive) | -4.5% (inactive) | -7.5% (inactive) | -11.6% (inactive) | 1.81% (inactive) | 97.6% (inactive) | 101% (inactive) | 1.27% (inactive) | 6.48% (inactive) |
| COc1cccc(C2CC(=O)Nc3cc4c(cc32)OCCO4)c1OC(C)C (stereo not drawn) | 99 | 88.5% (inactive) | 99% (inactive) | 84.6% (inactive) | 41.2% (active) | -29.5% (inactive) | 70.7 | 41.2 | -1.2% (inactive) | -3.61% (inactive) | -3.68% (inactive) | 0.265% (inactive) | -4.91% (inactive) | 65.7% (inactive) | 65% (inactive) | 0.76% (inactive) | 2.97% (inactive) |
| CSc1cccc(NS(=O)(=O)c2ccccc2)c1 | 78.5 | 88% (inactive) | 78.5% (inactive) | 107% (inactive) | 88.7% (inactive) | 1.02% (inactive) | 87.7 | 88.7 | -0.9% (inactive) | -5.33% (inactive) | -0.535% (inactive) | 3.39% (inactive) | 0.44% (inactive) | 92.1% (inactive) | 95% (inactive) | 0.96% (inactive) | 0.21% (inactive) |
| CCOC(=O)C1=C(C)NC(=O)NC1c1ccc(OCCO)c(OC)c1 (stereo not drawn) | 92.5 | 85% (inactive) | 92.5% (inactive) | 96.6% (inactive) | 92.1% (inactive) | -1.96% (inactive) | 94.1 | 92.1 | -6.08% (inactive) | -2.3% (inactive) | 1.63% (inactive) | 1.81% (inactive) | -1.65% (inactive) | 102% (inactive) | 100% (inactive) | 1.9% (inactive) | -1.29% (inactive) |
| COC(=O)Cn1c(=O)c2c(nc3n2CC(C)CN3c2ccc(C)c(C)c2)n(C)c1=O (stereo not drawn) | 90.5 | 89% (inactive) | 90.5% (inactive) | 93.2% (inactive) | 85.5% (inactive) | 15.8% (inactive) | 69.7 | 85.5 | -9.47% (inactive) | -3.5% (inactive) | -5.87% (inactive) | 0.135% (inactive) | -0.75% (inactive) | 97.9% (inactive) | 91.1% (inactive) | 1.25% (inactive) | 4.14% (inactive) |
| COC(=O)c1ccccc1NC1c2ccccc2C(=O)N1c1cccnc1 (stereo not drawn) | 95 | 109% (inactive) | 95% (inactive) | 86.9% (inactive) | 84.7% (inactive) | -0.77% (inactive) | 85.4 | 84.7 | 1.07% (inactive) | 0.33% (inactive) | -16.1% (inactive) | 3.47% (inactive) | -0.86% (inactive) | 94.4% (inactive) | 89.8% (inactive) | -1.07% (inactive) | 4.8% (inactive) |
| Cc1cc(C)c(NC(=O)Cn2cc3c(n2)CCCC3)c(C)c1 | 87.5 | 103% (inactive) | 87.5% (inactive) | 104% (inactive) | 96.5% (inactive) | -3.94% (inactive) | 100 | 96.5 | -6% (inactive) | 5.74% (inactive) | 6.13% (inactive) | 12.4% (inactive) | -0.84% (inactive) | 109% (inactive) | 94.9% (inactive) | 2.3% (inactive) | 4.34% (inactive) |
| CN1CCN(C(=O)C2CCN(S(=O)(=O)c3ccc4c(c3)oc(=O)n4C)CC2)CC1 | 89 | 104% (inactive) | 89% (inactive) | 94.4% (inactive) | 107% (inactive) | 14.3% (inactive) | 92.4 | 107 | -2.95% (inactive) | 9.5% (inactive) | -6.74% (inactive) | -5.41% (inactive) | 1.79% (inactive) | 102% (inactive) | 102% (inactive) | 2.46% (inactive) | 3.79% (inactive) |
| CC(=O)c1ccc(NC(=O)C2CCN(S(=O)(=O)c3cccc4cccnc34)CC2)cc1 | 97.5 | 117% (inactive) | 97.5% (inactive) | 100% (inactive) | 84.3% (inactive) | -5.16% (inactive) | 89.4 | 84.3 | -2.67% (inactive) | -5% (inactive) | -5.1% (inactive) | -5.57% (inactive) | -1.12% (inactive) | 107% (inactive) | 99.8% (inactive) | 1.35% (inactive) | 8.91% (inactive) |
| CCn1c(-c2cc(Br)ccc2O)n[nH]c1=S | 99 | 88.5% (inactive) | 99% (inactive) | 107% (inactive) | 98% (inactive) | 0.39% (inactive) | 97.6 | 98 | -4.59% (inactive) | 3.02% (inactive) | -10% (inactive) | -14.2% (inactive) | -1.24% (inactive) | 98.9% (inactive) | 96.8% (inactive) | 1.45% (inactive) | 0.78% (inactive) |
| N#Cc1nc(COc2ccccc2Cl)oc1N1CCCCCC1 | 96.5 | 104% (inactive) | 96.5% (inactive) | 79.6% (inactive) | 93.1% (inactive) | -3.75% (inactive) | 96.9 | 93.1 | -3.6% (inactive) | -3.17% (inactive) | 7.94% (inactive) | 6.52% (inactive) | 2.96% (inactive) | 98.7% (inactive) | 87.5% (inactive) | 2.3% (inactive) | 5.67% (inactive) |
| CN(C)c1cc(NC(=O)CN2CCOCC2)c2ccccc2n1 | 110 | 100% (inactive) | 110% (inactive) | 90.2% (inactive) | 85.8% (inactive) | 0.73% (inactive) | 85 | 85.8 | -5.47% (inactive) | 7.17% (inactive) | -12.2% (inactive) | -11% (inactive) | -1.8% (inactive) | 100% (inactive) | 99.4% (inactive) | -0.365% (inactive) | 0.06% (inactive) |
| Cc1ccc(-c2cc3nc4c(c(=O)n3[nH]2)CCCC4)cc1 | 105 | 119% (inactive) | 105% (inactive) | 88.7% (inactive) | 91.9% (inactive) | -1.42% (inactive) | 93.4 | 91.9 | -0.26% (inactive) | -10% (inactive) | -17% (inactive) | -22.5% (inactive) | -0.73% (inactive) | 95.2% (inactive) | 90.4% (inactive) | 2.7% (inactive) | 5.06% (inactive) |
| COc1ccccc1CNC(=O)C1CCC(CNc2c(N3CCOCC3)c(=O)c2=O)CC1 (stereo not drawn) | 90.5 | 126% (inactive) | 90.5% (inactive) | 86.7% (inactive) | 105% (inactive) | 12% (inactive) | 92.8 | 105 | 1.03% (inactive) | 3% (inactive) | -3.5% (inactive) | 8.34% (inactive) | 0.11% (inactive) | 101% (inactive) | 104% (inactive) | 1.35% (inactive) | 3.53% (inactive) |
| COC(=O)Cn1ncc2c(C)n(Cc3ccccc3)c(C)c2c1=O | 122 | 112% (inactive) | 122% (inactive) | 107% (inactive) | 96% (inactive) | 7.04% (inactive) | 88.9 | 96 | -3.73% (inactive) | 2% (inactive) | -7.07% (inactive) | -6.09% (inactive) | 2.78% (inactive) | 100% (inactive) | 96.7% (inactive) | 0.365% (inactive) | 2.88% (inactive) |

Source: PubChem BioAssay
